From PubChem BioAssay (Tox21)
Records with an inconclusive call do not appear. Active and inactive are the calls of the source. Calls follow the shape of the dose curve; as a rule, active = well fitted curve in the direction sought with a large enough effect in the repeat runs; inconclusive = weak or mixed curves; inactive = no such curve, though single readings can be large; an effect the other way counts as inactive or inconclusive.

Assays:
[1] = Caspase-3/7 induction in HepG2 cells by small molecules, qHTS assay (AID 1346978); also: nearly all actives have a fitted effect of over 15% in size
Procedure, shortened: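 Wild-type HepG2 cells (2,000/well) were settled 5 h at 37 C, 5% CO2, then exposed to compounds in DMSO for 17 h. Caspase-3/7 activity was read by luminescence 30 min after adding Caspase-Glo 3/7 reagent at room temperature.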

[2] = Caspase-3/7 induction in CHO-K1 cells by small molecules, qHTS cell viability counter screen (AID 1346979); also: nearly all actives have a fitted effect of over 35% in size
Procedure, shortened: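 CHO-K1 wt, 1,500 cells/well; 5hr pre-incubation 37C/5% CO2; compound pin transfer (DMSO); 16hr exposure; CellTiter-Fluor added, 1hr, fluorescence read.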

[3] = Caspase-3/7 induction in CHO-K1 cells by small molecules, qHTS assay (AID 1346980); also: nearly all actives have a fitted effect of over 15% in size
Procedure, shortened: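 Wild-type cells were seeded at 1,500 per well and settled 5 hr at 37 C, 5% CO2, then exposed to DMSO-dissolved compounds for 17 hr. Caspase-Glo 3/7 reagent was added, and luminescence was read after 30min at room temperature.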

[4] = target: Nuclear receptor subfamily 1 group I member 2 (Homo sapiens) (UniProt O75469); assay: Human pregnane X receptor (PXR) small molecule agonists, qHTS assay (AID 1346982); also: nearly all actives have a fitted effect of over 35% in size; also: potency is read from the fitted curve at half-maximal effect
Sequence of Nuclear receptor subfamily 1 group I member 2 (Homo sapiens) (O75469 whole entry, looked up): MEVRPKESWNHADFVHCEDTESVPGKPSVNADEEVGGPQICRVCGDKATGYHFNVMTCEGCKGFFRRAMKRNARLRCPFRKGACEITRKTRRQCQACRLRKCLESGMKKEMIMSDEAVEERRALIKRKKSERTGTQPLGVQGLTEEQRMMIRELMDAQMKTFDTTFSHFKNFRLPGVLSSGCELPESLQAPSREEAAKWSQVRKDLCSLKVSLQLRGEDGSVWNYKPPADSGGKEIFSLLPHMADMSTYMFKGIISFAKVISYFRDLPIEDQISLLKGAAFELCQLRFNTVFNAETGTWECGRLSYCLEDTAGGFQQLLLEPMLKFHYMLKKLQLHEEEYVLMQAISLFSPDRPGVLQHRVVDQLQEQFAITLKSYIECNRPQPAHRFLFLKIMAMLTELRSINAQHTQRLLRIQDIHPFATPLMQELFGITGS
Procedure, shortened: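 HepG2 PXR-Luc reporter line, 5% charcoal-stripped FBS; 5 hr pre-incubation, compound (DMSO) 24 hr at 37 C/5% CO2; ONE-Glo 30 min RT; luminescence read-out.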

[5] = target: Nuclear receptor subfamily 1 group I member 2 (Rattus norvegicus) (UniProt Q9R1A7); assay: Rat pregnane X receptor (rPXR) activation by small molecules, qHTS assay (AID 1346983); conditions: rPXR luciferase reporter cells, One-Glo luminescence, 24 h; hits give high values; also: nearly all actives have a fitted effect of over 20% in size
Sequence of Nuclear receptor subfamily 1 group I member 2 (Rattus norvegicus) (Q9R1A7 whole entry, looked up): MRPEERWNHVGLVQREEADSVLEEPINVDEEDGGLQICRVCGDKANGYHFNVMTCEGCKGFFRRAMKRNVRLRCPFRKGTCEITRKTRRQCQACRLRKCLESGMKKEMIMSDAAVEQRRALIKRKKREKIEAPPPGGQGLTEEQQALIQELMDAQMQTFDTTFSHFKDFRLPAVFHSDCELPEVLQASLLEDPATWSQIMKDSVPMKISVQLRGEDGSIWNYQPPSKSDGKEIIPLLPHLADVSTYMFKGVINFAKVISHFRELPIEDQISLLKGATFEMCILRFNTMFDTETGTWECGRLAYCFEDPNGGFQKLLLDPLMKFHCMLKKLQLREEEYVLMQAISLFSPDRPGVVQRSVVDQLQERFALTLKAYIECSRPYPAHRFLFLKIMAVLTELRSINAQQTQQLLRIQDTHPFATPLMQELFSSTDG
Procedure, shortened: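 Cell-based rPXR luciferase reporter assay, 2,000 cells per well, rested 5hr at 37 C before compound addition in DMSO, then 24 hr at 37 C. One-Glo reagent was added and luminescence read after 30 min at room temperature.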

[6] = target: Nuclear receptor subfamily 1 group I member 2 (Homo sapiens) (UniProt O75469); assay: CYP3A4 induction through human pregnane X receptor (PXR) by small molecules, qHTS assay (AID 1346984); also: nearly all actives have a fitted effect of over 40% in size
Procedure, shortened: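 HepG2-derived DPX-2 line carrying PXR plus a CYP3A4-promoter luciferase reporter; cells plated 5 hr, compound-exposed 24 hr at 37C. CYP3A4 activity probed with 3uM (final) Luciferin-IPA for 3hr, then luciferase read after One-Glo.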

[7] = target: Nuclear receptor subfamily 1 group I member 2 (Homo sapiens) (UniProt O75469); assay: Human pregnane X receptor (PXR) activation by small molecules, qHTS assay (AID 1346985); also: nearly all actives have a fitted effect of over 40% in size
Procedure, shortened: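 DPX-2 cells (HepG2 co-transfected with a PXR response element and a CYP3A4-promoter luciferase construct) were seeded at 2,000 per well, rested 5 hr at 37C, then exposed to DMSO-dissolved compounds for 24 hr. Activation was read as luciferase luminescence.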

[8] = target: Cytochrome P450 2D6 (Homo sapiens) (UniProt P10635); assay: Cytochrome P450 Family 2 Subfamily D Member 6 (CYP2D6) small molecule antagonists: luciferase reporter qHTS assay (AID 1671196); also: nearly all actives have a fitted effect of over 50% in size; also: potency is read from the fitted curve at half-maximal effect; as to activity change, negative = inhibition: series mostly up to about 120 µM
Sequence of Cytochrome P450 2D6 (Homo sapiens) (P10635 whole entry, looked up): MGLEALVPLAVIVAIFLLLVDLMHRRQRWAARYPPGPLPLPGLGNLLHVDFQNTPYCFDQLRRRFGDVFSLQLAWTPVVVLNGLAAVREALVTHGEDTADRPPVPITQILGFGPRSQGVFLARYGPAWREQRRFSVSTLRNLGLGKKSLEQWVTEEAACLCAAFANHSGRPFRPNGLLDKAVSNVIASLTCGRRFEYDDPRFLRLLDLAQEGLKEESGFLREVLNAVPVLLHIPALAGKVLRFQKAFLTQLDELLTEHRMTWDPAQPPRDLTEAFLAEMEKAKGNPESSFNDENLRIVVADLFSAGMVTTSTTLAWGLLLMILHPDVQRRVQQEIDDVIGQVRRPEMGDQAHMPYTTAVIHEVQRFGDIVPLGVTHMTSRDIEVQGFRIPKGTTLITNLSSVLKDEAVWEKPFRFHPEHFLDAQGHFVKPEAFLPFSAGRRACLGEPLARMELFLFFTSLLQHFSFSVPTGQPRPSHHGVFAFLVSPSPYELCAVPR
Procedure, shortened: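 Luminogenic proluciferin substrate, CYP2D6 enzyme; 10 min RT preincubation with compound, NADPH regeneration system added, 1 h RT. Stop/detection reagent, 20 min RT, luminescence read (RLU). Signal proportional to CYP activity.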

[9] = target: Cytochrome P450 2C19 (Homo sapiens) (UniProt P33261); assay: Cytochrome P450 Family 2 Subfamily C Member 19 (CYP2C19) small molecule antagonists: luciferase reporter qHTS assay (AID 1671197); also: nearly all actives have a fitted effect of over 65% in size; also: potency is read from the fitted curve at half-maximal effect; as to activity change, negative = inhibition: series mostly up to about 120 µM
Sequence of Cytochrome P450 2C19 (Homo sapiens) (P33261 whole entry, looked up): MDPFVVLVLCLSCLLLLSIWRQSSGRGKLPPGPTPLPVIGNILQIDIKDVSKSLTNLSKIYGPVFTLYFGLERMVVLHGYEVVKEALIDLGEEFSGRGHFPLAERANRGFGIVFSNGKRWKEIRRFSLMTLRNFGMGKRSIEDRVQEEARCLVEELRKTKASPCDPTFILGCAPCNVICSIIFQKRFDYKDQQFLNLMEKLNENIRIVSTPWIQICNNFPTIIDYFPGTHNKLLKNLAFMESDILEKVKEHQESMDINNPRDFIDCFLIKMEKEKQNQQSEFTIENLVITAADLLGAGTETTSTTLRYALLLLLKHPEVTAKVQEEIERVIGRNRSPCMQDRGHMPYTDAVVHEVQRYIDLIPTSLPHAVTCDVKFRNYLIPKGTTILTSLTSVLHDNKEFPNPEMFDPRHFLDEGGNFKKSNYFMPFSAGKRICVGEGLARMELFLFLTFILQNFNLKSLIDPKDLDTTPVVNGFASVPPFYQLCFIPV
Procedure, shortened: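 Quantitative high-throughput screen of the Tox21 library using CYP2C19 with proluciferin substrate. Reaction: NADPH regeneration, 37C, 1 h, after 10 min compound preincubation at room temperature. Readout: luminescence.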

[10] = target: Cytochrome P450 2C9 (Homo sapiens) (UniProt P11712); assay: Cytochrome P450 Family 2 Subfamily C Member 9 (CYP2C9) small molecule antagonists: luciferase reporter qHTS assay (AID 1671198); also: series mostly up to about 120 µM; nearly all actives have a fitted effect of over 50% in size
Sequence of Cytochrome P450 2C9 (Homo sapiens) (P11712 whole entry, looked up): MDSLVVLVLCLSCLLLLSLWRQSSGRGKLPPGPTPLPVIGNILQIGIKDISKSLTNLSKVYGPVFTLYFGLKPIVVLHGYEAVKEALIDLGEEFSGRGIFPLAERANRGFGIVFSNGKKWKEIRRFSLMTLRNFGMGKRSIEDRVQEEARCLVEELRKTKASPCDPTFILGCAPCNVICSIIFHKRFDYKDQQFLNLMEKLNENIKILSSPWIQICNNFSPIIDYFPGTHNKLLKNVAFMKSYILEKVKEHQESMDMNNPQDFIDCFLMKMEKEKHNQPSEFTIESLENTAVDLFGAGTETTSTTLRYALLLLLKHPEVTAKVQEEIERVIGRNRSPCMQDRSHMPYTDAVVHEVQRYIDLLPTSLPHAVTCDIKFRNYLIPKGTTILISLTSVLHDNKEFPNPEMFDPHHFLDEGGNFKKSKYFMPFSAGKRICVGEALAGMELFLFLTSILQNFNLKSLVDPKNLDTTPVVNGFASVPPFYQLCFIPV
Procedure, shortened: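 CYP2C9 activity was measured with a P450-Glo proluciferin substrate. Enzyme–substrate mix was held with compound for 10 min at room temperature, then NADPH regeneration solution was added for 1 h at 37C. Luciferin product was read as luminescence.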

[11] = target: Cytochrome P450 1A2 (Homo sapiens) (UniProt P05177); assay: Cytochrome P450 Family 1 Subfamily A Member 2 (CYP1A2) small molecule antagonists: luciferase reporter qHTS assay (AID 1671199); also: nearly all actives have a fitted effect of over 50% in size; also: potency is read from the fitted curve at half-maximal effect; as to activity change, negative = inhibition: series mostly up to about 120 µM
Sequence of Cytochrome P450 1A2 (Homo sapiens) (P05177 whole entry, looked up): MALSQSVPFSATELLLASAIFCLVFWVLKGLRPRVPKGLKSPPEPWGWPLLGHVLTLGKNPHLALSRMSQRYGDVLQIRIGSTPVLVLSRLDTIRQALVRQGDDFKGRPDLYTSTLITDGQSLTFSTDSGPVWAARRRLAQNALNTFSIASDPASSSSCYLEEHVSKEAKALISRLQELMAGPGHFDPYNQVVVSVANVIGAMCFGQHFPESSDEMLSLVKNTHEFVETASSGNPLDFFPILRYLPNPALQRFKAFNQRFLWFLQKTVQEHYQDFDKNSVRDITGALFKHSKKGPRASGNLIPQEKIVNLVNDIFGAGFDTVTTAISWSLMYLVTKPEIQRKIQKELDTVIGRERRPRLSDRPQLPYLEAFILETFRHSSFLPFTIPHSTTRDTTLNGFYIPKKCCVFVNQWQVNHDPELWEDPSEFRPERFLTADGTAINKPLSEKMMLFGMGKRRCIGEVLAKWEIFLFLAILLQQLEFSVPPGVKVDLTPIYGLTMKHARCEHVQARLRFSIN
Procedure, shortened: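 Luminescence readout (relative luminescence units) after luciferin detection reagent, 20 min RT. Preceded by 1 h room-temperature CYP1A2 reaction with NADPH regeneration solution following 10 min compound preincubation with enzyme and proluciferin substrate. Furafylline positive control.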

[12] = Caspase-3/7 induction in HepG2 cells by small molecules, qHTS cell viability counter screen (AID 1346981); also: series mostly up to about 92 µM; nearly all actives have a fitted effect of over 30% in size
Procedure, shortened: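 Fluorescence read-out of live-cell protease activity (CellTiter-Fluor) after 1 hr with reagent. This was measured in the same wells as the caspase-3/7 luminescence, on HepG2 cells exposed to DMSO-dissolved compounds for 16 hr at 37 C.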

[13] = target: Voltage-gated inwardly rectifying potassium channel KCNH2 (Homo sapiens) (UniProt Q12809); assay: Human Ether-a-go-go-Related Gene (hERG) channel small molecule antagonists: fluorescence cell-based qHTS assay (AID 1671200); also: nearly all actives have a fitted effect of over 50% in size; also: potency is read from the fitted curve at half-maximal effect;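 as to activity change, negative = inhibition: hERG-expressing U2OS cells given a thallium stimulus after FluxOR II dye loading; series mostly up to about 77 µM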
Sequence of Voltage-gated inwardly rectifying potassium channel KCNH2 (Homo sapiens) (Q12809 whole entry, looked up): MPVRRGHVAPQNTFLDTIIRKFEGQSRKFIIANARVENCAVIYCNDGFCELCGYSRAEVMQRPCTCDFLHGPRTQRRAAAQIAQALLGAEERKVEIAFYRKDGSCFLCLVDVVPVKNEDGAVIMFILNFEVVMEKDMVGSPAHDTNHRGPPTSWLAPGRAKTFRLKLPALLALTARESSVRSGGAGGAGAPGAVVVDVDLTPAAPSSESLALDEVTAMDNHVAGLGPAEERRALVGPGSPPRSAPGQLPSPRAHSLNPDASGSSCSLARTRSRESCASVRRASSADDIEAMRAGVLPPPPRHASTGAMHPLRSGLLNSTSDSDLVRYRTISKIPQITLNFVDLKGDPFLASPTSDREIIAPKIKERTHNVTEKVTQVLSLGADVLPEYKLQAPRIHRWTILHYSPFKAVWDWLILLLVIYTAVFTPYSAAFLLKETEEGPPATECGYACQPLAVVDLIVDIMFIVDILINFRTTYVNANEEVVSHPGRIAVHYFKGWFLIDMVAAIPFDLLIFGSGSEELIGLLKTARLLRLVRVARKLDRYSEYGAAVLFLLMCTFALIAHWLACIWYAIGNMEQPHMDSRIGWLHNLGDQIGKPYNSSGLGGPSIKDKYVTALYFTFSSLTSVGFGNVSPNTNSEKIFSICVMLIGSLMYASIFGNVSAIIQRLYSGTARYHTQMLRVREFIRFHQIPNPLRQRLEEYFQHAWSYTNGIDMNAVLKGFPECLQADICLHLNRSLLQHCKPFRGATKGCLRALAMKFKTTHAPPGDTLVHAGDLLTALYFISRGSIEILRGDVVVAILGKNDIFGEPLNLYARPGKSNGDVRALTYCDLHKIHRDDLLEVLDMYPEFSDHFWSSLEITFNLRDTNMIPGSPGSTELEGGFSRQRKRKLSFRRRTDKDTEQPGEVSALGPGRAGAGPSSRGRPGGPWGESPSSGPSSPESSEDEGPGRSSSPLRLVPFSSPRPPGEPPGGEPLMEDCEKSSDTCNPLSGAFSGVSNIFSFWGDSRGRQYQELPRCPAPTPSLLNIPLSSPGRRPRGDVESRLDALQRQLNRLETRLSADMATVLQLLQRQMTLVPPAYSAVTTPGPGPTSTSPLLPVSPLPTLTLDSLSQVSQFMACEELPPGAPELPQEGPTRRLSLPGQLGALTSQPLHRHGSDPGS
Procedure, shortened: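 Read-out: thallium influx as a surrogate for potassium, tracked as fluorescence (480 nm ex/540 nm em) every second for 2 min after Stimulus Buffer addition in dye-loaded hERG-U2OS cells.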

[14] = target: Cytochrome P450 3A4 (Homo sapiens) (UniProt P08684); assay: Cytochrome P450 Family 3 Subfamily A Member 4 (CYP3A4) small molecule antagonists: luciferase reporter qHTS assay (AID 1671201)
Sequence of Cytochrome P450 3A4 (Homo sapiens) (P08684 whole entry, looked up): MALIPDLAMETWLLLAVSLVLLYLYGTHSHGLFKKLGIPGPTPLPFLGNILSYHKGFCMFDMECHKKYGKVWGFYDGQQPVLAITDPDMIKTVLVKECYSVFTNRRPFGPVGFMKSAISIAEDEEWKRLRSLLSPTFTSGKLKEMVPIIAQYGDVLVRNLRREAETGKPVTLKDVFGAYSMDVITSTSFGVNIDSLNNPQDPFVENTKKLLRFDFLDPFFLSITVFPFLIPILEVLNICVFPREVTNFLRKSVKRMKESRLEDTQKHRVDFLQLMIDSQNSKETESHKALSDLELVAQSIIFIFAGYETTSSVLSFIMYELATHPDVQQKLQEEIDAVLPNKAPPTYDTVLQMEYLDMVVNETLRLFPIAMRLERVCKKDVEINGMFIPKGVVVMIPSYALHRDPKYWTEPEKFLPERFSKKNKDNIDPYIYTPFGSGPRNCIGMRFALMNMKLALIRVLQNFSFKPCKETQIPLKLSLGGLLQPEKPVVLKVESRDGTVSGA
Procedure, shortened: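 Luminescent readout (RLU) proportional to CYP3A4 activity, from luciferin generated off a proluciferin substrate. Enzyme–substrate mix plus compound 10 min at room temp, NADPH regeneration 1 h, detection reagent 20 min.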
% is scaled to controls: 0 for no effect and ±100 for the full control effect.

C[C@@H]1CCN(C(=O)[C@H](CCCN=C(N)N)NS(=O)(=O)c2cccc3c2NC[C@H](C)C3)[C@@H](C(=O)O)C1
inactive: Potency [1] | Potency [2] | outcome [3] | Potency [4] | max activation [5] -0.172% | Potency [6] | Potency [7] | Potency [8] | Potency [9] | Potency [10] | Potency [11]

CN1C(=O)N(C)C(O)C1O (stereo not given)
inactive: Potency [1] | Potency [2] | outcome [3] | Potency [12] | Potency [8] | Potency [9] | Potency [10] | Potency [13] | Potency [14]

FC(F)OC(Cl)C(F)(F)F (stereo not given)
active: Potency [11] 39.9 µM
inactive: Potency [1] | Potency [2] | outcome [3] | Potency [4] | max activation [5] -3.14% | Potency [6] | Potency [7] | Potency [8] | Potency [10] | Potency [13] | Potency [14]

N=C(N)c1ccccc1
inactive: Potency [1] | Potency [2] | outcome [3] | Potency [12] | Potency [9] | Potency [10] | Potency [11] | Potency [13] | Potency [14]

O=C(O)CN(CCOCCOCCN(CC(=O)O)CC(=O)O)CC(=O)O
inactive: caspase activation [1] -0.864% [at 0.349 µM] | activity change, negative = cytotoxicity [2] 10.9% [at 0.349 µM] | caspase-3/7 activation [3] 0.707% [at 0.349 µM] | activation [4] -3.68% [at 0.349 µM] | activity change, negative = inhibition [8] -9.59% [at 0.435 µM] | activity change, negative = inhibition [9] -11.6% [at 0.435 µM] | activity change, negative = inhibition [10] 4.56% [at 0.435 µM] | activity change, negative = inhibition [11] -6.73% [at 0.435 µM] | activity change, negative = inhibition [13] 0.825% [at 0.29 µM] | activity change, negative = inhibition [14] 0.649% [at 0.435 µM]

Cc1ccc(Cl)cc1Cl
inactive: Potency [1] | Potency [2] | outcome [3] | Potency [4] | Potency [8] | Potency [9] | Potency [10] | Potency [13] | Potency [14]

O=C1CCCC(=O)C1
inactive: Potency [1] | Potency [2] | outcome [3] | Potency [4] | Potency [8] | Potency [9] | Potency [13] | Potency [14]

C1OCOCO1
inactive: Potency [1] | Potency [2] | outcome [3] | Potency [8] | Potency [9] | Potency [10] | Potency [11] | Potency [13] | Potency [14]

CC1=CC(C)C(C=O)CC1 (stereo not given)
inactive: Potency [1] | Potency [2] | outcome [3] | Potency [8] | Potency [9] | Potency [10] | Potency [11] | Potency [13] | Potency [14]

COc1ccc(CCN(C)CCCC(C#N)(c2cc(OC)c(OC)c(OC)c2)C(C)C)cc1OC (stereo not given)
active: Potency [4] 4.73 µM | Potency [13] 7.56 µM
inactive: Potency [1] | Potency [2] | outcome [3] | Potency [9] | Potency [11]

Cn1c(N)c(N=O)c(=O)n(C)c1=O
inactive: Potency [1] | Potency [2] | outcome [3] | Potency [10] | Potency [11] | Potency [13] | Potency [14]
active: Potency [9] 58.2 µM

CCC(C)S (stereo not given)
inactive: caspase activation [1] -0.355% [at 3.27 µM] | activity change, negative = cytotoxicity [2] 5.39% [at 3.27 µM] | caspase-3/7 activation [3] 1.28% [at 3.27 µM] | activation [4] -2.18% [at 3.27 µM] | activity change, negative = inhibition [8] -10.7% [at 4.07 µM] | activity change, negative = inhibition [9] 8.24% [at 4.07 µM] | activity change, negative = inhibition [10] -9.04% [at 4.07 µM] | activity change, negative = inhibition [13] 1.71% [at 2.72 µM] | activity change, negative = inhibition [14] 2.72% [at 4.07 µM]

N=c1nc(N2CCCCC2)cc(N)n1O
active: Potency [8] 21.9 µM
inactive: Potency [1] | Potency [2] | outcome [3] | Potency [4] | Potency [9] | Potency [10] | Potency [11] | Potency [13] | Potency [14]
